# Rows were chosen to be rich in hits. Some 2.5% of all compounds tested hit in one or more screens of this group.
# Cruzain Triton = qHTS Assay for Promiscuous and Specific Inhibitors of Cruzain (with detergent); Cruzipain (Trypanosoma cruzi), P25779; purified cruzain, Z-FR-AMC fluorescence, 0.01% Triton; Potency, µM, most hits filed as inhibitors; actives 0.43% (n = 200,000); AID 1478, 2009; further: nearly all actives have a fitted effect of over 40% in size
# Target sequence (P25779 123-467 limits assumed): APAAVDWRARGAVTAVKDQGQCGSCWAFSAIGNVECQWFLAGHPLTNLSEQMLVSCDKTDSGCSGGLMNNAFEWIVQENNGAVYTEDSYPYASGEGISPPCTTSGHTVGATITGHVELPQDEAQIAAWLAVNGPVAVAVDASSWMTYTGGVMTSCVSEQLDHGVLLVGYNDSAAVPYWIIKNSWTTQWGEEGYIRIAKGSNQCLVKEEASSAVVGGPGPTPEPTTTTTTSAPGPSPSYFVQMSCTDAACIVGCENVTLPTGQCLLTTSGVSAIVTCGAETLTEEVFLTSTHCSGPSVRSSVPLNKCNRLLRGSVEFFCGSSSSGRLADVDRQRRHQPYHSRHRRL
#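 Compounds were screened in titration against cruzain (1.5 nM) with 0.01% Triton X-100 to counter colloidal aggregation. Activity was the AMC fluorescence increase over 60 s after adding 2 uM Z-FR-AMC at pH 5.5.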
# Cruzain inh noDet = qHTS Assay for Promiscuous and Specific Inhibitors of Cruzain (without detergent); Cruzipain (Trypanosoma cruzi), P25779; purified cruzain, Z-FR-AMC fluorescence, no detergent; Potency, µM, hits mostly inhibitors; actives 2.3% (n = 200,000); further: nearly all actives have a fitted effect of over 40% in size
#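 Detergent-free condition (0.00005% Triton X-100) in acetate buffer pH 5.5 with DTT. 1.5 nM enzyme and compound were pre-mixed 15 min, then 2 uM Z-FR-AMC substrate added; reaction progress from fluorescence change between first and third reads (60 s).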
# A number is an active result; 0 = inactive; ? = inconclusive; - = not tested or not shown. The call rests on the fitted dose curve; in most records, active means well fitted curve in the direction sought with a large enough effect; inconclusive means small, poorly fitted or top-dose-only effect, or another doubt; inactive means no such curve, though single readings can be large; an effect the other way counts as inactive or inconclusive.
SMILES,Cruzain Triton,Cruzain inh noDet
COc1ccc(/C=c2\s/c(=C/C(=O)c3ccc(C)cc3)[nH]c2=O)c(OC)c1,0,25.1µM
O=C(CNC(=O)c1ccc(Cl)cc1Cl)OCC(=O)c1ccc2c(c1)OCCO2,3.16µM,3.16µM
COc1cc(-c2nnc(-c3cccs3)o2)cc(OC)c1OC,0,0
CCn1c(C)cc(/C=C2/NC(=O)N(Cc3ccccc3F)C2=O)c1C,0,?
Cc1c(C)n(Cc2ccccc2)c2ccc(C(=O)NCc3ccco3)cc12,0,?
FC(F)(F)c1cccc(N2Cc3ccccc3C2)c1,0,0
Cc1ccc(S(=O)(=O)c2nnn3c2nc(NCCc2ccccc2)c2sccc23)cc1,0,0
COc1ccc(Cn2c(SCc3ccccc3C)nc3cc(OC)c(OC)cc3c2=N)cc1,16µM,?
Cc1ccc(S(=O)(=O)N(CC(=O)Nc2ccc(Cl)c([N+](=O)[O-])c2)C2CCCCC2)cc1,0,12.6µM
CCOc1ccc(N2C(=O)CC(S/C(N)=N/N=C/c3cccs3)C2=O)cc1 (stereo unspecified),0,10µM
Cc1ccc(CNC(=O)Cn2nc(C)n3cccc3c2=O)cc1,0,0
CN1CCN(C(=O)Nc2cccc(Cl)c2)c2cccnc21,0,0
CCC(Oc1ccccc1)C(=O)Nc1cc(-c2ccccc2OC)nn1-c1ccccc1 (stereo unspecified),0,0
[S-]C(=Nc1ccc(Cl)cc1)N[n+]1ccccc1,20µM,7.94µM
CCOc1ccc2nc(SCC(=O)N3c4ccccc4Sc4ccccc43)sc2c1,0,?
COc1ccc(C2C(=O)N(C3CCCCCC3)CC(=O)N2CCC2=CCCCC2)cc1 (stereo unspecified),0,0
CCNC(=S)N/N=C1\C(=O)c2cccc3cccc1c23,0,?
CN(C)c1ccc(NC(=O)c2cn(-c3ccccc3)nc2-c2cccs2)cc1,0,?
Cc1cc(-c2csc(NC(=O)c3ccc(C#N)cc3)n2)c(C)n1Cc1ccccc1,0,10µM
COc1ccc(N2CCN(CCCNC(=O)c3nnc(Cc4ccc(F)cc4)o3)CC2)cc1,0,0
Cc1ccc(O)c(NC(=O)c2cc3nc4c(c(C(F)(F)F)n3n2)CCc2ccccc2-4)c1,0,10µM
Cc1c(/C=C(\C#N)C(=O)Nc2cccc(Cl)c2)c2ccccc2n1Cc1ccccc1,0,4µM
Cc1cc(C)cc(N2Cc3ccccc3C2)c1,0,13µM
CCCNc1cc(C)c(C#N)c2nc3ccccc3n12,0,0
ONC(=Nc1ccc(Cl)cc1)c1ccc(Cl)cc1,0,0
SMILES,Cruzain Triton,Cruzain inh noDet
COc1ccc(CCC(=O)NCc2ccc3c(c2)CCN3C(=O)c2cccc(C)c2)cc1,0,0
O=C(Nc1ccc(N=Nc2ccccc2)cc1)c1ccc(Cl)cc1Cl,0,13µM
O=C(CSc1ncnc2c1cnn2-c1ccccc1)Nc1ccc2c(c1)OCO2,0,0
Cc1sc(N/N=C/C=C/c2ccccc2)nc1-c1ccccc1,0,7.94µM
COc1ccc(-c2csc(N3C(=O)CNC3=S)n2)cc1,0,?
Cc1ccc(CSc2cn(CC(=O)N3CCCCCC3)c3ccccc23)cc1,0,0
COc1cccc(/C=C/C(=C2/C(=O)N(c3ccccc3)N=C2C)c2ccccc2)c1OC,0,0
Cn1cnc(S(=O)(=O)N2CCC(C(=O)Nc3ccc(Cl)c(C(F)(F)F)c3)CC2)c1,0,0
O=C(Nc1cccc(-c2nc3ccccc3[nH]2)c1)c1cccc(NC(=O)c2ccco2)c1,10µM,5.01µM
CCOc1ccccc1CNC(=O)c1cc2c(=O)n(Cc3ccccc3)ccc2nc1C,0,?
Cc1ccc(S(=O)(=O)Oc2ccccc2/C=N/NC(=O)c2nn(C)cc2[N+](=O)[O-])cc1,0,0
Fc1cc(Br)ccc1Nc1c2c(nc3nc(-c4cccs4)nn13)CCCC2,0,0
Cc1nn(C)c2c1c(C(F)(F)F)cc(=O)n2C(C)C(=O)Nc1ccccc1F (stereo unspecified),0,?
Cc1ccc(CCNC(=O)c2ccc3c(c2)c(C)c(C)n3Cc2ccccc2)cc1,0,12.6µM
COc1ccc(C(=O)N2CCN(c3cccc(Cl)c3)CC2)cc1,0,0
COc1cc(OC)c(OC)cc1CNc1sc2c(c1C(=O)Nc1ccccc1OC)CCC2,0,0
Cc1cc(NCCCO)n2c(nc3ccccc32)c1C#N,0,31.6µM
O[C@H]([C@H](O)[C@@H](O)c1nc2ccccc2[nH]1)[C@@H](O)c1nc2ccccc2[nH]1,0,0
COc1ccc(Br)cc1-c1noc(-c2ccccc2F)n1,0,0
CCOc1ccccc1/C=N/NC(=O)Cc1csc(Nc2cccc(C(F)(F)F)c2)n1,0,10µM
CCc1ccc(NC(=O)c2ccc3oc(=O)n(Cc4ccccc4)c3c2)cc1,0,0
CCOc1ccc(Br)cc1S(=O)(=O)Nc1ccc(C(=O)Nc2ccc(C)cc2)cc1,0,32µM
Cc1ccc2nc(NNC(=O)c3ccc(S(=O)(=O)N4CCc5ccccc5C4)cc3)sc2c1,0,25.1µM
Cc1nn2cc(-c3ccc(Cl)cc3)nc2s1,0,?
CCOc1ccc(CCNC(=O)c2cn(CC)c3ccc(S(=O)(=O)N4CCc5ccccc5C4)cc3c2=O)cc1OCC,0,?
SMILES,Cruzain Triton,Cruzain inh noDet
CC1CCCN(c2ccc(C(=O)OCn3nnc4ccccc4c3=O)cc2[N+](=O)[O-])C1 (stereo unspecified),0,?
N#C/C(=C\c1cc([N+](=O)[O-])c(N2CCOCC2)cc1N1CCOCC1)c1nc2ccccc2[nH]1,0,?
CCc1cccc(NC(=O)c2ccc3c(c2)c(C)c(C)n3Cc2ccc(F)cc2)c1,0,15.8µM
O=C(NCCCc1nc2ccccc2n1Cc1ccccc1)C1CCCCC1,0,0
O=C(Cn1c(=O)n(Cc2ccco2)c(=O)c2c3c(sc21)CCCC3)Nc1ccccc1,0,25.1µM
CCOC(=O)C1CCC(CN(Cc2c(Cl)cccc2Cl)S(=O)(=O)c2ccc(F)cc2)CC1 (stereo unspecified),0,0
CC(C(=O)NCc1ccccc1F)n1ccc2cc(S(=O)(=O)N3CCCC3)ccc21 (stereo unspecified),0,0
O=C(CN1C(=O)S/C(=C\c2ccc(Cl)cc2)C1=O)NNC(=O)c1ccccc1O,0,20µM
Cc1ccc2sc(NC(=O)CN3C(=O)CCC3=O)nc2c1C,0,0
COc1cccc(NC(=O)CSc2nc(=O)n(Cc3ccco3)c3c2CCC3)c1,0,0
COc1ccccc1/C=N/n1c(N)c(S(=O)(=O)c2cccs2)c2nc3ccccc3nc21,0,7.94µM

# From PubChem BioAssay
